Measured values from the supplement of paper PMC10849652.
Of roughly 8,800 targets only a part is listed; those with a hit were picked by preference. About 0.5% of all pairs of compound and target were hits.

Experiments:
Assay in all cases: log2 fold change, soluble protein after heating vs DMSO (PISA); higher = thermal stabilisation; K562 lysate, 10 uM; active = over 0.2 and 3.5 SD of the protein, either way, in both replicates (recomputed)
ibrutinib = compound: C=CC(=O)N1CCC[C@@H](n2nc(-c3ccc(Oc4ccccc4)cc3)c3c(N)ncnc32)C1 [ibrutinib]
How it was run: (§1)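 Dounce homogenisation of K562 pellets in PBS pH 7.4 with 1 mM MgCl2 produced a crude extract, used at 1 mg/mL protein. Exposure to 10 μM compound lasted 30 min, and aliquots were then heated for 3 min across 48°C-58°C, pooled and brought to 0.5% NP-40 at 4°C. The supernatant after 21,000xg for 90 min was quantified by TMTpro 16plex LC-MS/MS with channel sums equalised. Duplicate values are given as log-two fold change in thermal stability relative to solvent controls.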

[1] = compound: CC(=O)c1cnc2ccc(-c3cc(Cl)c(O)c(Cl)c3)nc2c1N[C@H]1CC[C@H](CN(C)C)CC1
How it was run: as §1

ralimetinib = compound: CC(C)(C)Cn1c(N)nc2ccc(-c3[nH]c(C(C)(C)C)nc3-c3ccc(F)cc3)nc21 [ralimetinib]
How it was run: as §1

[2] = compound: CC(C)(O)CC(=O)NCCn1ccc2ncnc(Nc3ccc(Oc4cccc(C(F)(F)F)c4)c(Cl)c3)c21
How it was run: as §1

[3] = compound: CC(C)C1=C2N=C(C=C(N2N=C1)NCC3=CC=CC=C3)NCCCCCCN
How it was run: as §1

[4] = compound: CC1=C(C(CC(=O)N1)C2=CC=C(C=C2)C(F)(F)F)C(=O)NC3=C(C=C4C(=C3)C=NN4)F
How it was run: as §1

[5] = compound: CC1=C(C=C(C=C1)NC(=O)C2=CC(=CC=C2)C(C)(C)C#N)NC3=CC4=C(C=C3)N=CN(C4=O)C
How it was run: as §1

[6] = compound: CC1=C(C=C(C=C1)NC(=O)C2=CC(=CC=C2)N(C)C)NC(=O)C3=CC=C(C=C3)O
How it was run: as §1

[7] = compound: CC1=CC=C(C=C1)SC2=C3C=C(SC3=CN=C2)C(=O)N
How it was run: as §1

[8] = compound: CC1=C(C2=C(C=C1)C(=O)C3=CC=CC=C3N2CCCN)C
How it was run: as §1

Measured: log2 fold change

SNUPN (UniProt O95149)
inactive: ibrutinib -0.072 | [1] 0.001 | ralimetinib -0.008 | [2] -0.068 | [3] -0.116 | [4] -0.065 | [5] 0.001 | [6] -0.036 | [7] 0.027

SNW1 (UniProt Q13573)
Chain of UniProt Q13573 (Q13573 whole entry, looked up): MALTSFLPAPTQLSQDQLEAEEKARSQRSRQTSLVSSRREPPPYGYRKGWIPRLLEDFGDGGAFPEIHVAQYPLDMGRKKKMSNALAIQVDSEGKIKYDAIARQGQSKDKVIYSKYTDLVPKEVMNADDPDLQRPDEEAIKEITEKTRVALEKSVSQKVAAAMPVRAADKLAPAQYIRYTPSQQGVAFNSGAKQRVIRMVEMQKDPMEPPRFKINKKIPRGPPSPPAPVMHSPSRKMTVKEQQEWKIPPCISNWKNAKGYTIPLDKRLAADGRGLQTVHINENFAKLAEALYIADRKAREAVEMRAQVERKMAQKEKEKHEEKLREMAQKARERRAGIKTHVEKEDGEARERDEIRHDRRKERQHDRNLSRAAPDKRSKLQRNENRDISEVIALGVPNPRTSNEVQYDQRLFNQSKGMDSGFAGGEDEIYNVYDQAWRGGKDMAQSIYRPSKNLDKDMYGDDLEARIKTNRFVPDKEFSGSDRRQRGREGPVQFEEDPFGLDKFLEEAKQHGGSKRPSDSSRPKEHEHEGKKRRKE
inactive: ibrutinib 0.01 | [1] 0.001 | ralimetinib -0.005 | [2] -0.007 | [3] 0.014 | [4] 0.007 | [8] -0.045 | [5] 0.016 | [6] -0.004 | [7] 0.015

SP1 (UniProt P08047)
inactive: ibrutinib 0.04 | [1] 0.017 | ralimetinib -0.018 | [2] -0.049 | [3] -0.103 | [4] -0.013 | [8] 0.061 | [5] 0.22 | [6] 0.017 | [7] -0.027

SPATA5 (UniProt Q8NB90)
inactive: ibrutinib 0.013 | [1] -0.002 | ralimetinib 0.047 | [2] 0.025 | [3] 0.02 | [4] -0.009 | [8] 0.009 | [5] 0.002 | [6] 0.042 | [7] 0.012

SPR (UniProt P35270)
inactive: ibrutinib 0.027 | [1] 0.293 | ralimetinib 0.024 | [2] 0 | [3] -0.048 | [4] -0.051 | [8] -0.038 | [5] -0.046 | [6] -0.028 | [7] 0.023

SLC29A2 (UniProt Q14542)
inactive: ibrutinib 0.035 | [1] 0.045 | ralimetinib 0.082 | [2] -0.036 | [3] 0.043 | [4] -0.001 | [8] -0.011 | [5] 0.041 | [6] 0.072 | [7] 0.006

STMN3 (UniProt Q9NZ72)
inactive: ibrutinib 0.006 | [1] -0.028 | ralimetinib 0.093 | [2] 0.025 | [3] -0.089 | [4] -0.003 | [8] -0.059 | [5] 0.012 | [6] -0.011 | [7] 0.009

SSX5 isoform 2 (UniProt O60225)
inactive: ibrutinib -0.081 | [1] 0.028 | ralimetinib 0 | [2] 0.032 | [3] -0.261 | [4] -0.089 | [6] -0.018 | [7] -0.003

SPC25 (UniProt Q9HBM1)
inactive: ibrutinib 0 | [1] -0.058 | ralimetinib -0.038 | [2] 0.015 | [3] -0.002 | [4] -0.032 | [8] -0.017 | [5] 0.016 | [6] 0.002 | [7] 0.006

SHKBP1 (UniProt Q8TBC3)
inactive: ibrutinib 0.064 | [1] -0.02 | ralimetinib 0.063 | [2] 0.006 | [3] 0.067 | [4] -0.005 | [8] -0.051 | [5] 0.038 | [6] 0.052 | [7] 0.004

SKP2 (UniProt Q13309)
inactive: [1] -0.137 | ralimetinib 0.137 | [2] 0.045 | [3] 0.058 | [4] -0.041 | [8] 0.023 | [5] -0.097 | [6] -0.015
active: [7] -0.576

SLC35A3 isoform 2 (UniProt Q9Y2D2)
Chain of UniProt Q9Y2D2 (Q9Y2D2 whole entry, looked up): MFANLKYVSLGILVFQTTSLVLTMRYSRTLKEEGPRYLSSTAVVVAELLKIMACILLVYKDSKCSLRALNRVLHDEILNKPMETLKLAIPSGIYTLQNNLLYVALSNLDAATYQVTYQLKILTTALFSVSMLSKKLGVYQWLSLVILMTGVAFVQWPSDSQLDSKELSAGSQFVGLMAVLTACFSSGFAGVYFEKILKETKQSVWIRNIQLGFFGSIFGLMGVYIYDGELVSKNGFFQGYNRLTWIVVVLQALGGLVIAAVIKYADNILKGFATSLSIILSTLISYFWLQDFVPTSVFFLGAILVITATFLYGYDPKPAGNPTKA
inactive: [1] -0.034 | ralimetinib -0.027 | [2] 0.234 | [3] -0.027 | [4] -0.133 | [5] 0.111 | [6] -0.025 | [7] 0.051

SNRPD2 (UniProt K7EJB5)
inactive: [1] -0.004 | ralimetinib 0.142 | [2] -0.075 | [3] 0.014 | [4] 0.052 | [8] -0.022 | [5] -0.011 | [6] 0.069 | [7] -0.01

STAR (UniProt P49675)
inactive: ralimetinib -0.139 | [2] 0.02 | [3] 0.073 | [4] -0.027 | [8] -0.052 | [5] -0.049 | [6] -0.039

SLC22A18 (UniProt Q96BI1)
Chain of UniProt Q96BI1 (Q96BI1 whole entry, looked up): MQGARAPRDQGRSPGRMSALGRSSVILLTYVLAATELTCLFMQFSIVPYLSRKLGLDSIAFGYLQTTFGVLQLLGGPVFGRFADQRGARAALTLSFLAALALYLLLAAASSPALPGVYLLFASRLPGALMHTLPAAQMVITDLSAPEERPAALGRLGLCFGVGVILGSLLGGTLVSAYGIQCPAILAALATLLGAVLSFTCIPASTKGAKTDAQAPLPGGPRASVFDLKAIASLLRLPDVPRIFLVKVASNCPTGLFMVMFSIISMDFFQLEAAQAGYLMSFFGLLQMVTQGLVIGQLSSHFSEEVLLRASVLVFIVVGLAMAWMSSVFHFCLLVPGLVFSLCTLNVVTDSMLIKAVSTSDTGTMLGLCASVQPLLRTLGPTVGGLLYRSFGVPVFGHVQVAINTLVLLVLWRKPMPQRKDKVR
inactive: ibrutinib 0.099 | [1] -0.047 | [3] 0.049 | [5] 0.02 | [7] 0.011

STAU1 isoform 3 (UniProt O95793)
inactive: ibrutinib -0.094 | [3] 0.028 | [4] 0.012 | [5] -0.064

TAF11 (UniProt Q15544)
inactive: [1] -0.013 | ralimetinib 0.027 | [2] 0.008 | [4] 0.015 | [8] 0.115 | [5] 0.052 | [6] 0.072 | [7] -0.114

SLC41A1 (UniProt Q8IVJ1)
inactive: [1] 0.007 | ralimetinib -0.003 | [2] 0.112 | [3] -0.037 | [4] -0.023 | [5] -0.081 | [6] 0.09 | [7] 0.041

SLU7 (UniProt O95391)
inactive: ibrutinib -0.084 | ralimetinib -0.013 | [2] -0.018 | [3] 0.045 | [4] -0.029 | [8] -0.015 | [5] 0 | [6] -0.031

SMARCA4 isoform 4 (UniProt P51532)
inactive: [1] 0.044 | ralimetinib 0.051 | [2] -0.022 | [3] -0.337 | [4] 0.093 | [8] -0.018 | [5] -0.107 | [6] 0.192 | [7] 0.041

SRC isoform 2 (UniProt P12931)
Chain of UniProt P12931 (P12931 whole entry, looked up): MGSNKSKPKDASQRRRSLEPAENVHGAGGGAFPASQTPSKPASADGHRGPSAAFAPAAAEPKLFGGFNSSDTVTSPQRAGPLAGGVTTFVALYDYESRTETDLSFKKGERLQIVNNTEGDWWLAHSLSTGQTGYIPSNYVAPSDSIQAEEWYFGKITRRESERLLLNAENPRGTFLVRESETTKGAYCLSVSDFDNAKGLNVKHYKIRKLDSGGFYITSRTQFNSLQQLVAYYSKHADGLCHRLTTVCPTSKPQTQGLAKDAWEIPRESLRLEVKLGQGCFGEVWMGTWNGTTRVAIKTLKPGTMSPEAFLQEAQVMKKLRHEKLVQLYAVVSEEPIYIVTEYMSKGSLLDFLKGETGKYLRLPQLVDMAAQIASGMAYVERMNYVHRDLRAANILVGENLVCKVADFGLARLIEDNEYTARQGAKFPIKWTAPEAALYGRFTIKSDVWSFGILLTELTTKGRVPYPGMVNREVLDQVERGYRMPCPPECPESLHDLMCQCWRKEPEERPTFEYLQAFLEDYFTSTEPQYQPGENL
inactive: [1] -0.061 | ralimetinib -0.035 | [2] 0.075 | [3] 0.052 | [8] 0.07 | [6] 0.042 | [7] 0

TAF1B (UniProt Q53T94)
inactive: ibrutinib -0.156 | [1] 0.095 | ralimetinib 0.043 | [2] -0.112 | [4] 0.419 | [8] -0.101 | [5] 0.032 | [6] 0.006 | [7] 0.138

SLC39A13 (UniProt Q96H72)
inactive: ralimetinib 0.004 | [2] -0.137 | [3] -0.003 | [6] 0.25

SPA17 (UniProt Q15506)
Chain of UniProt Q15506 (Q15506 whole entry, looked up): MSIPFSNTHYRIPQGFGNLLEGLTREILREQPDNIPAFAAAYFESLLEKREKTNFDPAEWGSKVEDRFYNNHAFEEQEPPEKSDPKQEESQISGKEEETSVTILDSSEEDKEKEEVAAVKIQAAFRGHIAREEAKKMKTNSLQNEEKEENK
inactive: ibrutinib 0.056 | [1] 0.028 | ralimetinib 0.006 | [2] -0.098 | [8] 0.051 | [5] -0.053 | [6] 0.026 | [7] -0.058

STK38L (UniProt Q9Y2H1)
Chain of UniProt Q9Y2H1 (Q9Y2H1 whole entry, looked up): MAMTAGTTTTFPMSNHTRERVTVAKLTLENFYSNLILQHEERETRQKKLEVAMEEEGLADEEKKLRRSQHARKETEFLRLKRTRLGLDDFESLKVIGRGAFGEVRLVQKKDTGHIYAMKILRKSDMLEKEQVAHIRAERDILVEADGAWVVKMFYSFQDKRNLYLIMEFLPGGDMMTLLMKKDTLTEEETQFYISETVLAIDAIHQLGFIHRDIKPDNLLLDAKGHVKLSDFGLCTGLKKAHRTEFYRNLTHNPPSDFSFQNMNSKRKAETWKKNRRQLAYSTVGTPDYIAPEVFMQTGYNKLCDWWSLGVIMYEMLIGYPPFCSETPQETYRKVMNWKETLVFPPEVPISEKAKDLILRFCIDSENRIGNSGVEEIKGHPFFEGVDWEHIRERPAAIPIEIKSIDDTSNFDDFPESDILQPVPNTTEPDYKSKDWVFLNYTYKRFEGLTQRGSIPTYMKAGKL
inactive: ralimetinib -0.069 | [2] 0.021 | [3] -0.019 | [4] -0.024 | [8] -0.019 | [5] 0 | [6] 0.056

STK17A (UniProt Q9UEE5)
inactive: [4] 0.213

STK17B (UniProt O94768)
inactive: ralimetinib 0.104 | [2] -0.004 | [3] 0.162 | [4] 0.054 | [8] -0.102 | [5] 0.147 | [6] 0.07

SURF2 (UniProt Q15527)
inactive: ibrutinib 0.001 | [1] -0.019 | ralimetinib -0.147 | [2] -0.038 | [4] 0.103 | [8] 0.018 | [5] 0.026 | [6] 0.031 | [7] -0.02

STK26 isoform 3 (UniProt Q9P289)
inactive: [8] -0.157 | [5] -0.146

SHB (UniProt Q15464)
Chain of UniProt Q15464 (Q15464 whole entry, looked up): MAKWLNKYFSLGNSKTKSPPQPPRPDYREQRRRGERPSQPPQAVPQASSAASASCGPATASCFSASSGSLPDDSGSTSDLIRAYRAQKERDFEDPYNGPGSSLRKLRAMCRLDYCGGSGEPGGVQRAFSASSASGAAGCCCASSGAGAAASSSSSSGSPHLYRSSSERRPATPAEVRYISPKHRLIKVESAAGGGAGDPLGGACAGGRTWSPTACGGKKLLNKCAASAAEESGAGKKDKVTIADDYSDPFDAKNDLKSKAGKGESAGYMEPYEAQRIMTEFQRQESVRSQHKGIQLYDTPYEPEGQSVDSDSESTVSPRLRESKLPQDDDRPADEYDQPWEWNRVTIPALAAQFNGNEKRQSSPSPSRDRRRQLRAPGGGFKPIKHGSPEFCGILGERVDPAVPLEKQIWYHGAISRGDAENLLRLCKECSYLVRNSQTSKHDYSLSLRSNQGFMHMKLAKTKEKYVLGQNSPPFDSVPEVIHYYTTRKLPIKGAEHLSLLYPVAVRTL
inactive: [1] -0.023 | ralimetinib 0.023 | [2] -0.025 | [3] -0.009 | [8] -0.01 | [5] 0.023 | [6] -0.012 | [7] 0.05

SLC40A1 (UniProt Q9NP59)
Chain of UniProt Q9NP59 (Q9NP59 whole entry, looked up): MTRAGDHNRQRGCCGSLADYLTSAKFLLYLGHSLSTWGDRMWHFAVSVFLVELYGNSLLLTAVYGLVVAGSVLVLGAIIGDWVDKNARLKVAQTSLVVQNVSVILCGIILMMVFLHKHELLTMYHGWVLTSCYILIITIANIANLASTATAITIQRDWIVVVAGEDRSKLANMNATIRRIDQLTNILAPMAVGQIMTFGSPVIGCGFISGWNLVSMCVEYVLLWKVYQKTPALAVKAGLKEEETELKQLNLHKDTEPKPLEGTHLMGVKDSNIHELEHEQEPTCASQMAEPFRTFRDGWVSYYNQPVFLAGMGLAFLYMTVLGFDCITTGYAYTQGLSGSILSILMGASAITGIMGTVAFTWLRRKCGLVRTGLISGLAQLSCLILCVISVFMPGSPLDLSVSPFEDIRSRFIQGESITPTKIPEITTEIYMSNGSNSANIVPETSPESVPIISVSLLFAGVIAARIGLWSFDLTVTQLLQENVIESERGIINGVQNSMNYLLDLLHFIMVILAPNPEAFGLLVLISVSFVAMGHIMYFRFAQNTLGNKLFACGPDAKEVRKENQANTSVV
inactive: [1] -0.028 | ralimetinib -0.037 | [2] -0.096 | [3] 0.042 | [4] -0.017 | [8] 0.049 | [5] -0.034 | [6] 0.041 | [7] -0.055

SLCO4A1 (UniProt Q96BD0)
inactive: ibrutinib 0.081 | [4] 0.115

SNAPC2 (UniProt Q13487)
inactive: ibrutinib 0.092 | ralimetinib 0.002 | [2] -0.029 | [3] -0.032 | [4] -0.073 | [8] -0.071 | [5] -0.008 | [6] 0.011

TAOK2 (UniProt Q9UL54)
inactive: ibrutinib -0.009 | [1] 0.151 | ralimetinib -0.035 | [2] -0.033 | [4] -0.072 | [8] -0.053 | [5] -0.037 | [6] -0.044 | [7] 0.024

SMPD2 (UniProt O60906)
inactive: [1] 0.01 | ralimetinib -0.03 | [2] 0.067 | [3] 0.388 | [8] 0.077 | [6] -0.113 | [7] 0.058

SNIP1 (UniProt Q8TAD8)
inactive: [4] -0.062

SNAP23 isoform 2 (UniProt O00161)
inactive: [1] -0.045 | ralimetinib -0.071 | [2] 0.095 | [3] -0.029 | [4] 0.306 | [6] 0.027 | [7] 0.028

SPAG1 (UniProt Q07617)
inactive: ibrutinib 0.034 | [1] 0.282 | ralimetinib -0.017 | [2] -0.17 | [5] 0.15 | [6] 0.079 | [7] -0.198

SIN3B (UniProt O75182)
inactive: [4] 0.19 | [5] 1.04

TAOK2 isoform 2 (UniProt Q9UL54)
inactive: [4] 0.034

SLC12A6 isoform 2 (UniProt Q9UHW9)
Chain of UniProt Q9UHW9 (Q9UHW9 whole entry, looked up): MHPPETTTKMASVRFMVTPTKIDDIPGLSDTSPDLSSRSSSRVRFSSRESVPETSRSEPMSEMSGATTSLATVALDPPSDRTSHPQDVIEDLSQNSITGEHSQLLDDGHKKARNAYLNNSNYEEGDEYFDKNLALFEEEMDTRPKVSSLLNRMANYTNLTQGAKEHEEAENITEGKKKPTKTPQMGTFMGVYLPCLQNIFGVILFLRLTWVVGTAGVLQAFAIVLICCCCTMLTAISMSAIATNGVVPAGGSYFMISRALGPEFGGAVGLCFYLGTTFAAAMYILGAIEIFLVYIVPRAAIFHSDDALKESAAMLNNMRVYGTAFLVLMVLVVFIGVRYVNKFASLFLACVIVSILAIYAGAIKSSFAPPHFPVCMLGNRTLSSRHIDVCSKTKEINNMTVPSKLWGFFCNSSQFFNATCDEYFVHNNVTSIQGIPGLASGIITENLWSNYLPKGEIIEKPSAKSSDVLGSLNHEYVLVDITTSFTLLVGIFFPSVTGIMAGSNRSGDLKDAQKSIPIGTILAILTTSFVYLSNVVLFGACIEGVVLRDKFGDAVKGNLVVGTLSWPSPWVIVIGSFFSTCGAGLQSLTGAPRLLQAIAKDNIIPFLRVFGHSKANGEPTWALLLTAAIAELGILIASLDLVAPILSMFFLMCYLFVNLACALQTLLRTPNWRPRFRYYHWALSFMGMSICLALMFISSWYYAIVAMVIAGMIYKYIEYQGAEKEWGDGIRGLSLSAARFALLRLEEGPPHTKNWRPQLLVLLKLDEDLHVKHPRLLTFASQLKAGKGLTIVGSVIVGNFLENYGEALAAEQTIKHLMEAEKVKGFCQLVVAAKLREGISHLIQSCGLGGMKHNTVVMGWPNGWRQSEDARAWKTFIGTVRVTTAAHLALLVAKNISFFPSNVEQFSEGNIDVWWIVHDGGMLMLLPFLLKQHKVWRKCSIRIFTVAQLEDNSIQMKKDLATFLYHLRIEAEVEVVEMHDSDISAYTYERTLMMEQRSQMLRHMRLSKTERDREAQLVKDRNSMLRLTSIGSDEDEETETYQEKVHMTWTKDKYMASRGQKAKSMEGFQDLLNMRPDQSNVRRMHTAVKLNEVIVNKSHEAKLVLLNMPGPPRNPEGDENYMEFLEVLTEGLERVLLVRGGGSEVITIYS
inactive: [1] 0.016 | ralimetinib -0.01 | [2] 0.017 | [3] -0.018 | [8] 0.027 | [5] 0.063 | [6] -0.006 | [7] 0.122

SPPL2A (UniProt Q8TCT8)
inactive: ibrutinib -0.081 | [1] 0.154 | ralimetinib -0.152 | [2] -0.219 | [3] 0.004 | [5] 0.138 | [6] 0.091 | [7] -0.008

SLC25A36 (UniProt Q96CQ1)
Chain of UniProt Q96CQ1 (Q96CQ1 whole entry, looked up): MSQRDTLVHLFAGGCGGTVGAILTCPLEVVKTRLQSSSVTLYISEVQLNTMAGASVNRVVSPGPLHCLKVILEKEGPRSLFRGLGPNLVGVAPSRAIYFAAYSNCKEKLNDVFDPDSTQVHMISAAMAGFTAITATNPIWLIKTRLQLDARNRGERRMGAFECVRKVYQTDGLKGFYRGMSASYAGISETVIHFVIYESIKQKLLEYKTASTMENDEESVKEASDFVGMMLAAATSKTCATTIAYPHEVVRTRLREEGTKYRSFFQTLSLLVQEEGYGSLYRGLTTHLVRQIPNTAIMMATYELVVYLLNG
inactive: [1] -0.012 | ralimetinib 0.142 | [2] -0.048 | [3] 0.1 | [4] 0.044 | [8] -0.16 | [5] 0.011 | [6] 0.027 | [7] 0.013
